# PubChem BioAssay AID624296 (National Center for Advancing Translational Sciences (NCATS), 2012)
# Screen size: about 350,000 compounds; about 9,900 (2.8%) were called active. Where a call stands in place of a potency, no number is given. About 15% were inconclusive and are not listed. The full list was thinned out, with actives kept by preference. Values without a mark were called inactive. Calls follow the shape of the dose curve; as a rule, active = well fitted activation curve with a large enough effect; inconclusive = small, poorly fitted or top-dose-only effect; inactive = no such curve, though single readings can be large or run the other way.
# Test: A quantitative high throughput screen for small molecules that induce DNA re-replication in MCF 10a normal breast cells. Also: nearly all actives have a fitted effect of over 50% in size.
# Details: MCF 10A DNA re-replication, Hoechst nuclear intensity, 48 h; series mostly up to 46.1 µM
# Potency is read from the fitted curve at half-maximal effect.
Compound,Potency,"activity, positive = re-replication"
CCOCc1c(C(=O)N2CCN(Cc3ccc(Br)s3)CC2)oc2ccccc12,inactive,
Cn1nccc1C(=O)NC1CCCc2c1cnn2-c1ccccc1F (configuration not stated),inactive,
COC(=O)c1cc(-c2cccs2)nc2ccccc12,inactive,
C#CCOCCOCCOCCNc1nc(N2CCN(C(=O)[C@H](CCCN=C(N)N)n3cc(C(N)[C@@H](C)CC)nn3)CC2)nc(N2CCN(C(=O)[C@H](CO)n3cc([C@@H](N)C(C)C)nn3)CC2)n1 (some centres not stated),inactive,
O=C(Cn1nnc(-c2ccccc2)n1)NC(=O)NC1CCCC1,inactive,
C#CCOCCOCCOCCNc1nc(N2CCN(C(=O)Cn3cc(CCO)nn3)CC2)nc(N2CCN(C(=O)Cn3cc(CCCN=C(N)N)nn3)CC2)n1,inactive,
Cc1[nH]c2ccccc2c1SCC(=O)Nc1nccs1,0.651 µM (active),
COc1cc(OC)cc(C(=O)NNC(=O)Cc2cccs2)c1,inactive,
CN(c1ccccc1)S(=O)(=O)c1ccc(C(=O)N2CCN(c3ccccc3Cl)CC2)cc1,inactive,
Cc1ccc(S(=O)(=O)c2c(COC(=O)c3cccc(Cl)c3)c(-c3ccccc3)nn2C)cc1,inactive,
Cc1cc(C(=O)OCC(=O)N2C(C)CCCC2C)c2ccccc2n1 (configuration not stated),inactive,
CCN(CC(=O)Nc1c(F)cccc1F)C(=O)c1ccc(-c2ccc(C(C)=O)cc2)o1,inactive,
O=C(NCc1ccccc1)c1ccc(S(=O)(=O)Nc2cccc(C(F)(F)F)c2)cc1,inactive,
O=C(COc1ccccc1F)NNC(=O)c1cc(Br)ccc1Cl,inactive,
Nc1ncnc2c1ncn2[C@@H]1O[C@H](CNS(=O)(=O)c2ccc(-c3ccno3)s2)[C@@H](O)[C@H]1O,inactive,
CCOC(=O)C(=Cc1ccccc1OC)C(=O)OCC,14.6 µM (active),
CCOC(=O)/C=c1\s/c(=C\c2ccc(C#N)cc2)c(=O)n1CC(=O)Nc1cccc(C)c1C,2.91 µM (active),
Cn1cc(/C=C/c2nc3ccccc3c(=O)n2-c2cccc([N+](=O)[O-])c2)c2ccccc21,inactive,
CCCC(=O)n1nc(-c2ccccc2)nc1N,inactive,
c1ccc(COc2ccccc2CNCc2cccnc2)cc1,inactive,
CCOC(=O)CCCN1CC(O)=C(c2nc3ccccc3s2)C1=N,inactive,

Compound,Potency,"activity, positive = re-replication"
NC(=O)C(=O)N/N=C/c1ccc([N+](=O)[O-])o1,26.6 µM (active),
N#Cc1c(-c2ccccc2)cc(-c2ccccc2)nc1SCC(=O)O,inactive,
CSc1ncccc1C(=O)Nc1ccc2c(c1)OCO2,inactive,
Cc1cc(Nc2ccc(Cl)cc2)nc(N2CCOCC2)n1,inactive,
CCOC(=O)C1CCN(C(=O)CN2C(=O)NC(C)(c3ccc4cc(OC)ccc4c3)C2=O)CC1 (configuration not stated),inactive,
CC1(C)Cc2c(cnn2-c2cccc(F)c2)C(NC(=O)c2cc[n+]([O-])cc2)C1 (configuration not stated),inactive,
O=C(/C=C/c1ccc([N+](=O)[O-])o1)NNC(=O)c1ccc(F)cc1,9.2 µM (active),
COc1cc(/C=N/NC(=S)Nc2cccnc2)cc(OC)c1O,inactive,
CC(C)(C)Cc1nnc(NC(=O)c2cc(-c3ccccc3)nc3ccccc23)s1,inactive,
COc1ccc(CCNC(=O)Cc2ccc(C)cc2)cc1OC,inactive,
CC(C)c1cc(N=O)cc(C(C)C)c1O,inactive,
COc1ccc(Cl)cc1C=CC=NNC(=O)c1ccncc1,inactive,
CCOc1cc(NC(=O)c2ccccn2)c(OCC)cc1NC(=O)c1ccc(OC)cc1,3.26 µM (active),
O=[N+]([O-])c1cccc(C=NN=Cc2ccccc2O)c1,inactive,
CCO/N=C(/C)c1c(O)cc(-c2ccccc2)n(-c2ccccc2)c1=O,14.6 µM (active),
COc1ccc(-c2csc(NC(=O)COC(=O)c3ccc(Br)o3)n2)cc1,inactive,
O=C(CNC(=O)c1ccco1)NNC(=O)c1ccc(Br)cc1,inactive,
O=C(COC(=O)/C=C/c1ccc2c(c1)OCO2)NC1CCS(=O)(=O)C1 (configuration not stated),inactive,
Fc1ccccc1COc1ccccc1CNCc1ccncc1,3.26 µM (active),
CCCn1c(=O)c(-c2ccccc2)c(O)c2ccccc21,inactive,
O=C(CN1C(=O)NC(Cc2c[nH]c3ccccc23)C1=O)Nc1ccccc1C(F)(F)F (configuration not stated),inactive,

Compound,Potency,"activity, positive = re-replication"
Cc1cccc(N2CCN(c3ccc(NC(=O)/C=C\C(=O)O)cc3)CC2)c1,inactive,
CC(NC(=O)COC(=O)c1ccc2ccccc2n1)c1ccccc1 (configuration not stated),inactive,
O=C(Cn1cc(/C=N/NC(=O)c2cccc(C(F)(F)F)c2)c2ccccc21)Nc1ccc(F)cc1,20.6 µM (active),
Cc1cc(C)cc(NC(=O)C(c2ccccc2)N2CCN(CC(=O)N3CCCC3)CC2)c1 (configuration not stated),inactive,
COc1ccc2cc(S(=O)(=O)Nc3ccccn3)ccc2c1,inactive,
CC(=O)c1c(C)oc2ccc(NS(=O)(=O)c3ccc(C(=O)O)cc3)cc12,inactive,
Cc1ccc(S(=O)(=O)N2CCC(C(=O)N3CCCCCCC3)CC2)cc1,inactive,
CCOC(=O)C1=C(CN2CCc3ccccc32)NC(=O)NC1c1ccc(Cl)cc1 (configuration not stated),14.6 µM (active),
O=C(COC(=O)CN1C(=O)C2CCCCC2C1=O)Nc1ccc(F)c(F)c1F (configuration not stated),inactive,
Cc1ccccc1OCC(O)CN1CCN(c2ccccn2)CC1 (configuration not stated),inactive,
CC(=O)Nc1ccc(Nc2cc(C)nc(Nc3ccc(NC(C)=O)cc3)n2)cc1,inactive,
O=S(=O)(NCCOc1cccc2cccnc12)c1ccc(F)cc1,10.3 µM (active),
Cc1c(C(=O)N2CCCc3ccccc32)oc2ccccc12,inactive,
CSc1ccc(Cl)c(C(=O)OCC(=O)N2CCNC2=O)c1,inactive,
CCCN(C(=O)CSc1nnc(N)s1)c1c(N)n(Cc2ccccc2)c(=O)[nH]c1=O,inactive,
COC(=O)c1sc2ncccc2c1OCc1ccc(Cl)cc1Cl,,-182% [at 0.0737 µM]
Cn1c(=O)[nH]c2c(c(C(=O)O)nn2C)c1=O,inactive,
COc1ccc(OC)c(NC(=O)CCN2CCC(C)CC2)c1,5.17 µM (active),
CCOC(=O)CSc1ncc(-c2cccc(Cl)c2)cn1,inactive,
O=C(NC1CCCCC1)c1ccc2c(=O)n(CC3CCCO3)c(=O)[nH]c2c1 (configuration not stated),inactive,
